Laboratory results taken from PubChem BioAssay AID1159580 (chemical genetic matrix, 2015).
Values joined by “and” are separate entries in the source; they are usually repeats but may differ in a detail not shown here. Equal values may be shown once. In all, about 5,500 compounds went through this assay and about 2,000 (36%) were called active. Not shown: some 18% with an inconclusive outcome. Cut-off read from the data, not from the text of the source: active = normalized growth mostly below about 0.91 (no sharp cut-off); inconclusive = no clear call, values can overlap the other calls; inactive = mostly above about 0.92. The list shows a part of the results.

Experiment: chemical genetic growth profiling, strain panel (AID 1159580);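 note: tested at 20 µM; growth read once vehicle control cultures reached saturation at 30 °C; 1 = growth at the plate median or of vehicle wells; lower values mean less growth of the strain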
Conditions: growth OD

Measured: normalized growth

C[N+](C)(C)CCOC(N)=O
inactive: S. cerevisiae deletion strains, locus YKL068W, hits give low values 0.981 | S. cerevisiae deletion strains, locus YKL085W, strain MDH1 (second series), hits give low values 0.969 | S. cerevisiae deletion strains, locus YKL085W, strain MDH1, hits give low values 0.969 | S. cerevisiae deletion strains, locus YKL160W, strain elf1, hits give low values 1.02 | S. cerevisiae deletion strains, locus YKL190W, strain CNB1, hits give low values 1 | S. cerevisiae deletion strains, locus YKR001C, strain vps1, hits give low values 0.991 | S. cerevisiae deletion strains, locus YKR026C, strain gcn3, hits give low values 0.988 | S. cerevisiae deletion strains, locus YKR091W, strain srl3, hits give low values 1 | S. cerevisiae deletion strains, locus YLL001W, strain dnm1, hits give low values 0.998 | S. cerevisiae deletion strains, locus YLL026W, hits give low values 1 | S. cerevisiae deletion strains, locus YLL041C, strain sdh2, hits give low values 1.01 | S. cerevisiae deletion strains, locus YLR027C, strain aat2, hits give low values 1.01 | S. cerevisiae deletion strains, locus YLR039C, strain RIC1, hits give low values 0.993 | S. cerevisiae deletion strains, locus YLR058C, strain SHM2, hits give low values 1 | S. cerevisiae deletion strains, locus YLR102C, strain apc9, hits give low values 0.986 | S. cerevisiae deletion strains, locus YLR113W, strain HOG1, hits give low values 0.959 | S. cerevisiae deletion strains, locus YLR221C, strain rsa3, hits give low values 1.01 | S. cerevisiae deletion strains, locus YLR258W, strain gsy2, hits give low values 1.02 | S. cerevisiae deletion strains, locus YLR262C, strain YPT6 (second series), hits give low values 1.02 | S. cerevisiae deletion strains, locus YLR262C, strain YPT6, hits give low values 0.991 | S. cerevisiae deletion strains, locus YLR268W, strain sec22, hits give low values 0.978 | S. cerevisiae deletion strains, locus YLR320W, strain mms22, hits give low values 1.03 | S. cerevisiae deletion strains, locus YLR330W, strain CHS5, hits give low values 1 | S. cerevisiae deletion strains, locus YLR342W, strain FKS1 (second series), hits give low values 1.12 | S. cerevisiae deletion strains, locus YLR342W, strain FKS1, hits give low values 1.01 | S. cerevisiae deletion strains, locus YLR357W, strain rsc2, hits give low values 1 | S. cerevisiae deletion strains, locus YLR370C, strain arc18, hits give low values 1.01 | S. cerevisiae deletion strains, locus YLR371W, strain rom2, hits give low values 0.97 | S. cerevisiae deletion strains, locus YLR384C, strain iki3, hits give low values 1.04 | S. cerevisiae deletion strains, locus YLR418C, strain cdc73, hits give low values 0.983 | S. cerevisiae deletion strains, locus YML016C, strain PPZ1, hits give low values 1.02 | S. cerevisiae deletion strains, locus YML032C, strain rad52, hits give low values 0.993 | S. cerevisiae deletion strains, locus YML120C, strain ndi1, hits give low values 1.02 | S. cerevisiae deletion strains, locus YML124C, strain tub3, hits give low values 0.974 | S. cerevisiae deletion strains, locus YMR058W, strain fet3, hits give low values 1.02 | S. cerevisiae deletion strains, locus YMR078C, strain ctf18, hits give low values 0.956 | S. cerevisiae deletion strains, locus YMR125W, strain sto1, hits give low values 1.03 | S. cerevisiae deletion strains, locus YMR129W, hits give low values 1.02 | S. cerevisiae deletion strains, locus YMR205C, strain PFK2, hits give low values 1.02 | S. cerevisiae deletion strains, locus YMR223W, strain ubp8, hits give low values 0.975 | S. cerevisiae deletion strains, locus YMR231W, strain pep5, hits give low values 1.02 | S. cerevisiae deletion strains, locus YMR263W, strain SAP30, hits give low values 1 and 0.986 | S. cerevisiae deletion strains, locus YMR307W, strain GAS1, hits give low values 1.16 | S. cerevisiae deletion strains, locus YNL067W, strain RPL9B, hits give low values 0.961 | S. cerevisiae deletion strains, locus YNL071W, strain lat1, hits give low values 1.01 | S. cerevisiae deletion strains, locus YNL128W, strain TEP1, hits give low values 0.971 | S. cerevisiae deletion strains, locus YNL153C, strain GIM3, hits give low values 0.963 | S. cerevisiae deletion strains, locus YNL175C, strain NOP13, hits give low values 0.973 | S. cerevisiae deletion strains, locus YNL183C, strain NPR1, hits give low values 0.938 | S. cerevisiae deletion strains, locus YNL197C, strain WHI3, hits give low values 0.991 | S. cerevisiae deletion strains, locus YNL209W, strain ssb2, hits give low values 1.01 | S. cerevisiae deletion strains, locus YNL224C, strain SQS1, hits give low values 0.991 | S. cerevisiae deletion strains, locus YNL233W, strain BNI4, hits give low values 0.99 | S. cerevisiae deletion strains, locus YNL248C, strain rpa49, hits give low values 1.03 | S. cerevisiae deletion strains, locus YNL250W, strain rad50, hits give low values 0.969 | S. cerevisiae deletion strains, locus YNL271C, strain bni1, hits give low values 0.979 | S. cerevisiae deletion strains, locus YNL298W, strain CLA4, hits give low values 0.977 | S. cerevisiae deletion strains, locus YNL307C, strain MCK1, hits give low values 0.982 | S. cerevisiae deletion strains, locus YNL322C, strain KRE1 (second series), hits give low values 1.02 | S. cerevisiae deletion strains, locus YNL322C, strain KRE1, hits give low values 0.989 | S. cerevisiae deletion strains, locus YNR049C, strain mso1, hits give low values 1.02 | S. cerevisiae deletion strains, locus YNR052C, strain pop2, hits give low values 0.97 | S. cerevisiae deletion strains, locus YOL012C, strain htz1 0.907 | S. cerevisiae deletion strains, locus YOL147C, strain pex11, hits give low values 0.978 | S. cerevisiae deletion strains, locus YOR001W, strain rrp6, hits give low values 1.03 | S. cerevisiae deletion strains, locus YOR061W, strain CKA2, hits give low values 1 | S. cerevisiae deletion strains, locus YOR069W, strain VPS5, hits give low values 1 | S. cerevisiae deletion strains, locus YOR070C, strain gyp1, hits give low values 1.01 | S. cerevisiae deletion strains, locus YOR080W, strain dia2, hits give low values 1.03 | S. cerevisiae deletion strains, locus YOR083W, strain WHI5 (second series), hits give low values 1.01 | S. cerevisiae deletion strains, locus YOR083W, strain WHI5, hits give low values 1.03 | S. cerevisiae deletion strains, locus YOR106W, strain vam3, hits give low values 1.01 | S. cerevisiae deletion strains, locus YOR136W, strain idh2, hits give low values 0.976 | S. cerevisiae deletion strains, locus YOR144C, strain elg1, hits give low values 0.982 | S. cerevisiae deletion strains, locus YOR184W, strain ser1, hits give low values 0.973 | S. cerevisiae deletion strains, locus YOR231W, strain MKK1, hits give low values 1 | S. cerevisiae deletion strains, locus YOR265W, strain rbl2, hits give low values 1.01 | S. cerevisiae deletion strains, locus YOR270C, strain vph1, hits give low values 1.05 | S. cerevisiae deletion strains, locus YOR290C, strain snf2, hits give low values 1.02 | S. cerevisiae deletion strains, locus YOR316C, strain cot1, hits give low values 0.976 | S. cerevisiae deletion strains, locus YPL051W, strain arl3, hits give low values 1.02 | S. cerevisiae deletion strains, locus YPL055C, strain LGE1, hits give low values 0.997 and 0.999 | S. cerevisiae deletion strains, locus YPL078C, strain atp4, hits give low values 1.01 | S. cerevisiae deletion strains, locus YPL106C, strain sse1, hits give low values 1.04 | S. cerevisiae deletion strains, locus YPL240C, strain hsp82, hits give low values 1.02 | S. cerevisiae deletion strains, locus YPL241C, strain CIN2, hits give low values 1.01 | S. cerevisiae deletion strains, locus YPL256C, strain CLN2, hits give low values 0.993 | S. cerevisiae deletion strains, locus YPR119W, strain clb2, hits give low values 0.973 | S. cerevisiae deletion strains, locus YPR141C, strain kar3, hits give low values 0.973 | S. cerevisiae deletion strains, locus YPR163C, strain tif3, hits give low values 0.985 | S. cerevisiae deletion strains, locus YPR167C, strain met16, hits give low values 0.975 | S. cerevisiae deletion strains, strain wtn01, hits give low values 1.01 | S. cerevisiae strains, strain wild type, hits give low values 1.01
